This note sets out measurements from PubChem BioAssay.

Values without a mark were called inactive.

This assay in a line: growth of efflux-deficient E. coli DRC39 – strain DRC39, OD650, 24 h, E. coli filamentation inducers, primary screen (AID 1178).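 Note: growth measured as culture turbidity by optical density at 650 nm; test concentration not given here.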 To be noted: E. coli DRC39 acrAB, higher = more signal, called active from +8 up or from −8 down.
With `CCOC(=O)C[C@H]1[C@H](OC(=O)Cc2ccc3c(c2)OCO3)[C@@H](NC(=O)c2ccc(-c3ccccc3)cc2)c2cc(OCCCO)ccc2N1C(=O)Cc1ccc(OC)cc1`, the z-score was 0.261.

As to `C=CCNC(=O)[C@H]1[C@@H]2C(=O)O[C@@H](c3ccccc3)[C@@H](c3ccccc3)N2[C@@H](c2ccc(O)cc2)[C@]12C(=O)N(C(=O)OCCOC)c1ccc(C#CCNC(N)=O)cc12`, the z-score was 0.204.

For `NCCCCCNC(=O)[C@@H]1C[C@@H]2C(=O)NCC(=O)N2[C@@H]1c1ccc(O)cc1`, the z-score is 0.121.

Regarding `C[N+](C)(C)CCCC[C@@H]1NC(=O)[C@@H]2C[C@H](C(=O)NCCCCCN)[C@H](c3cccc(OCCO)c3)N2C1=O`, the z-score is 0.0148.

As to `COc1cc(CO)cc(I)c1O[C@H]1C=C(C(=O)NCCO)C[C@@H](N(CCN2CCOCC2)C(=O)C2CCOC2)[C@@H]1O` (stereo not given in full), the z-score was 2.68.

Take `[N-]=[N+]=NCc1ccccc1[C@@H]1OC(c2ccc(OCCCO)cc2)=N[C@]1(Cc1ccccc1N=[N+]=[N-])C(=O)N1CCOCC1`: the z-score is -0.38.

Turning to `O=C1NCC(=O)N2[C@@H]1C[C@@H](C(=O)O)[C@H]2c1cccc(OCCO)c1`, the z-score is -0.151.

Turning to `COc1ccc([Si](C)(C)[C@H]2[C@H](CCO)O[C@@]3(C(=O)N(Cc4ccc(N5C(=O)COc6ccccc65)cc4)c4ccccc43)[C@@H]2C)cc1`, the z-score was 0.404.

Regarding `O=C1c2ccccc2[C@@]2(Cc3ccccc3N(CCN3CCOCC3)C2=O)[C@H](c2ccc(CO)cc2)N1Cc1ccccc1`, the z-score is 0.839.

Regarding `COc1ccc([Si](C)(C)[C@@H]2[C@@H](CC(=O)N3Cc4ccccc4C[C@H]3CO)O[C@]3(C(=O)N(C)c4c(Br)cc(C)cc43)[C@H]2C)cc1`, the z-score is 1.34.

On to `CCOC(=O)C[C@H]1[C@H](OC(=O)Cc2ccc3c(c2)OCO3)[C@@H](NC(=O)c2ccc3ccccc3c2)c2cc(OCCCO)ccc2N1C(=O)c1ccccc1`, for which the z-score was -0.241.

`CN1C(=O)C2C=CC(C(O)c3ccccc3)N(Nc3ccccc3)C2C1=O` (stereo not given): the z-score is -1.17.

In the case of `CC(C)c1ccc(NN2C(C(O)C(c3ccccc3)c3ccccc3)C=CC3C(=O)N(c4ccccc4)C(=O)C32)cc1` (stereo not given), the z-score was -1.39.

Regarding `C=C(CCCC)C(=O)CC[C@H](OC(=O)c1cccnc1)c1ccccc1OCCO`, the z-score was 0.836.

In the case of `CC(C)[C@@H](CO)NC(=O)[C@H]1[C@@H](c2ccccc2)N(c2ccccc2)O[C@@H]1C`, the z-score was -0.323.

For `CCOC(=O)[C@H]1CC=C2CC1C(=O)N1CCC[C@@H]1[C@@H]2O[Si](C)(C)C(C)(C)C` (stereo not given in full), the z-score was 0.665.

For the compound `O=C(O)[C@@]1(CCS(=O)(=O)c2ccccc2)COC(c2ccc(OCCCO)cc2)=N1`, the z-score is -0.43.

In the case of `CCOC(=O)[C@H]1C/C=C/C[C@H](C(=O)OCC)C(=O)O[C@H]2[C@@H](OC)O[C@H](CO)[C@@H](OC(=O)Nc3ccc(C#N)cc3)[C@@H]2OC1=O`, the z-score is 1.1.

In the case of `COCCOC(=O)N1C(=O)[C@@]2(c3cc(C#CC4=CCCCC4)ccc31)[C@H](C(=O)N1CCc3cc(OC)c(OC)cc3C1)[C@H]1C(=O)O[C@H](c3ccccc3)[C@H](c3ccccc3)N1[C@@H]2c1ccc(OCCO)cc1`, the z-score is 0.14.

Regarding `C#CCN(CC=C(C)C)[C@H](CO)c1ccccc1`, the z-score was -0.997.

For the compound `COc1ccc(C(O)C2C=CC3C(=O)N(c4ccccc4)C(=O)C3N2Nc2ccccc2F)cc1OCc1ccccc1` (stereo not given), the z-score was -0.472.

Regarding `COc1ccc(C(=O)Nc2ccc(CN3C(=O)[C@@]4(O[C@@H](CC(=O)N5CCC[C@H]5CO)[C@H]([Si](C)(C)c5ccc(OC)cc5)[C@H]4C)c4ccccc43)cc2)cc1`, the z-score is 1.28.

On to `CCOC(=O)C=Cc1cc([N+](=O)[O-])ccc1O`, for which the z-score is -0.238.

Regarding `CCOc1cc(C(O)C2C=CC3C(=O)N(c4ccccc4)C(=O)C3N2Nc2ccccc2)ccc1O` (stereo not given), the z-score was -0.345.

As to `CCOC(=O)C[C@H]1[C@H](OC(=O)c2cc3ccccc3oc2=O)[C@@H](NC(=O)Cc2ccc(OC)cc2)c2cc(OCCCO)ccc2N1C(=O)c1ccccc1`, the z-score was -0.682.

Regarding `O=C(NCc1ccc(F)cc1)[C@H]1C[C@H]2C(=O)N[C@@H](Cc3ccccc3)C(=O)N2[C@H]1c1ccc(O)cc1`, the z-score was 0.222.

In the case of `O=C(c1ccccc1)N1Cc2ccccc2[C@@H]2OC(c3ccc(OCCCO)cc3)=N[C@]2(Cc2ccccc2)C1=O`, the z-score is -0.273.

Turning to `COc1ccc(C(=O)Nc2ccc(CN3C(=O)[C@@]4(O[C@@H](CCO)[C@H]([Si](C)(C)c5ccc(OC)cc5)[C@H]4C)c4ccccc43)cc2)cc1`, the z-score was 1.53.

Take `COc1ccc([Si](C)(C)[C@H]2[C@H](CCn3cc([C@H](O)c4ccccc4)nn3)O[C@@]3(C(=O)N(Cc4cccc(N5CCOC5=O)c4)c4ccccc43)[C@@H]2C)cc1`: the z-score was 0.196.

With `CCCC=C(CCC)[C@@H](NS(=O)(=O)c1cccs1)c1ccc(C(=O)OC)cc1`, the z-score is 0.588.

Consider `O=C(NCc1ccccc1)[C@@]1(Cc2ccccc2)N=C(c2ccc(OCCCO)cc2)O[C@H]1c1ccccc1`, for which the z-score was 0.482.

Consider `COC(=O)c1c(CC[C@@H](CO)NC(=O)N[C@@H](C)Cn2cc(C3(O)CCCCC3)nn2)oc(C(C)=O)c1C(=O)OC`, for which the z-score is 0.104.

For `O=C1O[C@H](c2ccccc2)[C@H](c2ccccc2)N2[C@H]1[C@@H](C(=O)O)[C@]1(C(=O)Nc3ccc(C#CCCO)cc31)[C@H]2c1ccc(O)cc1`, the z-score was 0.994.

`CC(C)C[C@H]1NC(=O)[C@@]23C(=O)N[C@@H](Cc4ccccc4)C2[C@H](C)[C@@]2(C)O[C@H]2C3/C=C/C/C=C\CNC(=O)[C@H](Cc2ccccc2)NC1=O` (stereo not given in full): the z-score was 0.805.

For `COc1ccc(C#Cc2ccc3c(c2)[C@]2(C(=O)N3)[C@H](c3ccccc3OCCO)N3[C@H](c4ccccc4)[C@H](c4ccccc4)OC(=O)[C@H]3[C@@H]2C(=O)O)cc1`, the z-score is 1.06.
